Bioassay records deposited in PubChem BioAssay by several laboratories.
This is a sample that favours compounds with a hit; in the whole collection about 2.8% have one here.
CF NFkB block = blocks PAF-induced NF-kB reporter in cystic fibrosis cells; 0.86% of 360,000 active; AID 588850; inhibition, % at 5 µM; KKLEB NF-kB-GFP reporter, GFP fluorescence overnight;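 active = at least 50% inhibition at 5 µM, scaled per plate between neutral and stimulator controls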;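 also: PAF is a Pseudomonas aeruginosa culture filtrate used as stimulus; plate controls were PAF-stimulated DMSO wells for no effect and unstimulated DMSO wells for full effect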
TRPM1 prom inh = MITF TRPM1 promoter inhibition in SK-MEL-5 cells | SK-MEL-5 TRPM1 promoter luciferase, 24 h | inhibition, % at 12.5 µM | 0.83% of 330,000 active | AID 488899;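 active = mean inhibition across replicates of 60% or more, whatever share of single replicates reaches that level; inconclusive = some that reach 60%, reason not given; inactive = mean inhibition across replicates below 60%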
Shn3 3UTR inh = Schnurri-3 reporter inhibition in Clone20 osteoblasts | Clone20 osteoblast Shn3 3'UTR firefly luciferase, 24 h | inhibition, % at 12.5 µM | 0.52% of 360,000 active;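 active = mean inhibition of at least 75% with every replicate also reaching 75%; inconclusive = mean inhibition at least 75% but some replicate below; inactive = mean inhibition below 75%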;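 also: 0% = median of neutral control wells and 100% = pilot-screen positive control compound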
Peg3 promoter = reduces Peg3 promoter-driven luciferase expression in HeLa; HeLa PEG-Prom luciferase reporter, luminescence, overnight; inhibition, % at 20 µM; 1.7% of 360,000 active; AID 588405;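 active = inhibition of at least 50% at 20 µM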
KKLEB cytotox = counter-screen for CF NF-kB inhibitors: cytotoxicity. KKLEB CF airway cells viability, ATPlite luminescence, overnight; hits give low values; cells stimulated with P. aeruginosa culture filtrate. activity change (cytotoxicity), % at 5 µM. 0.36% of 360,000 active. AID 602141;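 active = corrected activity change at or below -50% at 5 µM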
HIF-2a block = blocks HIF-2a reporter activity; 0.72% of 360,000 active; inhibition, % at 18.8 µM; 786-0 RCC cells HIF-2a reporter, luciferase luminescence, overnight; AID 624352;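 active = inhibition of the luminescence signal of 40% or more relative to plate controls, in a single-dose primary screen at 18.75 µM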
An asterisk follows results filed as active; ? = inconclusive; . = no result given.

SMILES | CF NFkB block | TRPM1 prom inh | Shn3 3UTR inh | Peg3 promoter | KKLEB cytotox | HIF-2a block
COc1ccc(OC)c(S(=O)(=O)N2CCCC(C(=O)NC3CC3)C2)c1 (configuration not stated) | -28 | 8 | 18 | -4 | -5 | 11
Brc1ccc(-c2nc(N/N=C/c3cccnc3)c3ccccc3n2)cc1 | -26 | -17 | -15 | -65 | -70* | -241
Cc1cccc(C(=O)N(C(=O)c2cccc(C)c2)N(C)C)c1 | 14 | -4 | 10 | 13 | -3 | 16
CC1(C)CC(=O)C(C(=O)C2CCN(S(=O)(=O)c3ccccc3)CC2)C(=O)C1 | -5 | 10 | 14 | 0 | 5 | 11
COc1ccc(C(=O)C(CN2CCOCC2)c2ccccc2)cc1 (configuration not stated) | 54* | 83* | 89* | 98* | -61* | -20
CC1CCCCC1NS(=O)(=O)c1ccc2c(c1)CC(=O)N2C (configuration not stated) | -25 | -2 | 5 | 3 | 14 | 3
Cc1cc(N2CCN(C)CC2)ccc1NC(=O)c1cccc(S(=O)(=O)N2CCc3ccccc3C2)c1 | -5 | 38 | 56 | 109* | 15 | 18
CCOC(=O)c1c(-c2ccccc2)oc2ccc(OCC(O)CNCCN(C)C)cc12 (configuration not stated) | -3 | 66* | 15 | 100* | -14 | 10
CN(C)c1ccc2c(=O)c3ccccc3oc2n1 | 1 | . | -41 | -120 | -6 | -130
O=C(NCc1cccc(F)c1)C1CCC(=O)N(C2CC2)C1 (configuration not stated) | 4 | 13 | 5 | 7 | 10 | 2
Cc1cccc(C)c1NC(=O)C(=O)NCC1CCCN1S(=O)(=O)c1cccs1 (configuration not stated) | -1 | 2 | 5 | 23 | -7 | 7
Cc1ccc(-c2cc3ncc(C#N)c(N)n3n2)cc1 | -2 | 0 | -62 | -112 | 2 | -171
COc1ccc(N2CCN(C(=O)CCC(=O)N3Cc4ccccc4Oc4ncccc43)CC2)cc1 | 23 | -3 | 7 | -4 | -8 | 3
CCCCCCSc1ccc([C@H]2N[C@@](Cc3ccccc3)(C(=O)OC)[C@H]3C(=O)N(C)C(=O)[C@@H]23)cc1OC | 31 | -1 | -4 | -30 | -7 | -76
COc1ccc2nc(N=Nc3ccc(O)c4ccccc34)sc2c1 | 16 | 75* | ? | 48 | -19 | 4
C/C(=N\NC(=O)c1cc2ccccc2cc1O)c1ccccn1 | 22 | 74* | 97* | 10 | -33 | -76
Cc1cc(C(=O)N2CCC2(C)C(=O)Nc2ccc3[nH]ncc3c2)nn1C (configuration not stated) | 6 | . | -8 | -1 | 4 | 10
Cc1ccc2c(c1)c1c3n2CCN(CC(O)CNC(C)C)C3CCC1 (configuration not stated) | 10 | 2 | -5 | 72* | -14 | -9
Cc1ccc(C#CC[N+]2(CC#Cc3ccc(C)cc3)CCCCC2)cc1 | 35 | 70* | 76 | 97* | -24 | 13
COc1cccc(C(=O)O/N=C(\N)c2ccccn2)c1OC | -10 | 27 | 18 | 48 | -3 | -90
O=C(O)c1cc(=S)nc[nH]1 | -12 | -4 | 13 | -1 | 10 | 14
O=C(C1CCN(c2ncnc3c2nc2n3CCCCC2)CC1)N1CCN(c2cccc(Cl)c2)CC1 | -9 | 28 | 59 | 60* | -9 | 27
O=C(Nc1ccc2ccccc2n1)c1ccccc1Cl | -19 | -74 | -3 | -207 | -6 | -242
O=C(Nc1nc(-c2ccccn2)cs1)c1ccc([N+](=O)[O-])o1 | 10 | 61* | 88* | 46 | 6 | -17
C=CCNc1nc(N2CCOCC2)c(C#N)c2c1CN(C)CC2 | 2 | 6 | 97* | 15 | -5 | 18
SMILES | CF NFkB block | TRPM1 prom inh | Shn3 3UTR inh | Peg3 promoter | KKLEB cytotox | HIF-2a block
CNc1cncc(-c2ccc(F)c(F)c2)n1 | 3 | . | -8 | -28 | 2 | -26
COc1ccccc1-c1coc2c(CN3CCCC(C)C3)c(O)ccc2c1=O (configuration not stated) | -14 | 3 | 1 | 1 | 9 | 8
COc1cc(NC(=O)c2cc3c(Cl)nc4ccccc4c3s2)cc(OC)c1OC | -13 | -11 | 94* | 10 | -12 | 9
O=C(Cn1nnc(-c2ccc(F)cc2)n1)N1CCCCC1 | 24 | -3 | -7 | -17 | 2 | -15
O=S(=O)(Nc1ccc(NS(=O)(=O)c2ccccc2)c2ccccc12)c1ccccc1 | -11 | . | 14 | 5 | 5 | 9
O=C(C[n+]1ccccc1)N/N=C/c1ccccc1C(F)(F)F | -4 | 1 | 17 | 9 | 7 | 5
O=C(CCCN1C(=O)/C(=C/c2ccccc2Cl)SC1=S)N1CCOCC1 | 3 | 0 | -37 | 28 | 2 | 49*
COc1cc(/C=N\NC(=O)c2ccc(-c3ccccc3)cc2)cc(Br)c1O | 65* | -4 | 13 | -54 | -1 | -11
Cc1cc(C[n+]2cc(Br)ccc2N)c2ncccc2c1 | -8 | -5 | 92* | 0 | -7 | 14
CCc1ccc(C(O)(CC(C)C)C(CN2CCOCC2)c2ccccc2)cc1 (configuration not stated) | 2 | 25 | 14 | 54* | 8 | 14
CSc1cc(-c2ccc(Cl)cc2)n(Cc2ccccc2)c(=O)c1C#N | 70* | 10 | 40 | 54* | -54* | 11
N#CC(=C1C=C(Br)C(=NO)C=C1Cl)c1ccc(Cl)cc1 | 20 | . | -3 | 40 | 3 | 14
NC(=O)c1ccc(N2CCC(C(N)=O)CC2)c([N+](=O)[O-])c1 | -9 | 6 | -5 | -5 | 5 | 15
COc1ccc(S(=O)(=O)NC(=O)C2(C)CCN2C(=O)CC2CC2)cc1 (configuration not stated) | 13 | . | -13 | -12 | 0 | 6
O=C(CNC(=O)c1ccccc1Cl)N/N=C/c1ccc([N+](=O)[O-])s1 | 1 | 46 | 24 | -10 | -1 | -18
O=C(CCc1ccc(O)cc1)c1c(O)cc(O)cc1O | 8 | -7 | -15 | 1 | 18 | -16
CC1CC2(C)C(=CC1=O)CCC1C2C(O)CC2(C)C1CCC2(O)C(=O)CO (configuration not stated) | 67* | 9 | 22 | -7 | 10 | 11
N=c1n(Cc2ccccc2)c2ccccc2n1CC(O)COc1ccccc1 (configuration not stated) | 16 | 38 | 89* | 71* | -18 | 6
